This is a sample that favours compounds with a hit; in the whole collection about 2.5% have one here.
POLB inh: DNA polymerase beta (human) inhibition; Potency, µM (highest dose often 114 µM), hits mostly inhibitors; Pol beta primer extension/strand displacement, fluorescence kinetic; AID 485314; P06746; actives 1.3% (n = 340,000)
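Pol beta (10 nM) was preincubated with compound for 15 min at room temperature. The reaction was then started with 50 nM substrate and read immediately and after a further 10 min at room temperature.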
Pol iota inh: DNA polymerase iota (human) inhibition; Q9UNA4; Pol iota fluorescent replication assay, 10 min; Potency, µM (titrated, usually from 115 µM), actives largely listed as inhibitors; actives 1% (n = 390,000); AID 588590
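Fluorescent replication assay read twice, at 0 min and 10 min after adding 50 nM (final) substrate. Enzyme (10 nM) and compounds were first incubated 15 min at room temperature; enzyme-free buffer wells were negative controls.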
Pol kappa inh: DNA polymerase kappa (human) inhibition; Q9UBT6; purified Pol kappa, fluorescent DNA synthesis assay, 10 min; Potency, µM (series often up to 107 µM), hits mostly inhibitors; actives 0.53% (n = 400,000); AID 588579
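Kinetic fluorescence screen: compound preincubated 15 min RT with 10 nM enzyme; 50 nM substrate (final) initiates; reads at 0/10 min.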
POLH inh: inhibitors of human DNA polymerase eta; actives 1.2% (n = 390,000); AID 588591; recombinant Pol eta, fluorescent DNA replication assay; Q9Y253; Potency, µM (series often up to 114 µM), most hits filed as inhibitors
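Pol eta at 10 nM preincubated with compounds 15 min at room temperature; reaction started with fluorescent substrate (50 nM final) and read kinetically at 0 and 10 min.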
L3MBTL1 block: inhibitors of human L3MBTL1; actives 0.66% (n = 230,000); Q9Y468; Potency, µM (top dose mostly 57.1 µM), usual class: inhibitors; AlphaScreen L3MBTL1–H3K9me1 peptide binding; further: nearly all actives have a fitted effect of over 60% in size
Target sequence (Q9Y468 whole entry, looked up): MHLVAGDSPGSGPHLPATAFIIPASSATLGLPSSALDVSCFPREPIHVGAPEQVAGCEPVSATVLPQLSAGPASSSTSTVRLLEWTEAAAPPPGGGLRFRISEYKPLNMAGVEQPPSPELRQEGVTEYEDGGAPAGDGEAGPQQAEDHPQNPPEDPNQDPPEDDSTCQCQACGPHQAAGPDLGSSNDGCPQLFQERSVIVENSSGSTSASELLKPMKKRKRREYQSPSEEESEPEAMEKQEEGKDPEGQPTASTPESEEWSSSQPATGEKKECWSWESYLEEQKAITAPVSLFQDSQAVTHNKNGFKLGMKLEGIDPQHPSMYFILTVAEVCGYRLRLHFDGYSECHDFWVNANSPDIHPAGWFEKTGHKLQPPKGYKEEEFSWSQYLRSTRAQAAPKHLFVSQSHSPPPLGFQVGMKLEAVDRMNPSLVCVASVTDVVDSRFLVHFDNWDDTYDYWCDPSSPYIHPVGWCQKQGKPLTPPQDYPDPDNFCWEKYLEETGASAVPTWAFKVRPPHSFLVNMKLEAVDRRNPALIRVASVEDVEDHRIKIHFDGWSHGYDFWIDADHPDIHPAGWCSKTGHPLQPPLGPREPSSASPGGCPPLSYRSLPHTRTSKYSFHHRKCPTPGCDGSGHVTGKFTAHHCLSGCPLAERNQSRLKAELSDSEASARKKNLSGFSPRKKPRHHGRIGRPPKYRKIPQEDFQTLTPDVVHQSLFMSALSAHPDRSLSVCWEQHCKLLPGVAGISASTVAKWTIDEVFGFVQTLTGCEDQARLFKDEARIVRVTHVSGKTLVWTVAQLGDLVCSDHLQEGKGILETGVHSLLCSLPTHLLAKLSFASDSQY
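L3MBTL1 (50 nM) pre-complexed 30 min with biotinylated H3(1-15)K9me1 peptide (75 nM), then compounds added for 30 min at room temperature; AlphaScreen streptavidin donor/nickel chelate acceptor beads (10 ug/mL final) read after 30 min dark incubation.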
WRN inhibitor: WRN helicase (human) inhibition | WRN helicase unwinding, fluorescent forked duplex, kinetic | Potency, µM (series often up to 114 µM), actives largely listed as inhibitors | actives 0.46% (n = 360,000); further: nearly all actives have a fitted effect of over 55% in size
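WRN at 20 nM final preincubated with compound 15 min at room temperature; reaction started with 100 nM fluorophore/quencher forked duplex oligonucleotide and 2 mM ATP final. Unwinding followed kinetically by red fluorescence (ex 525, em 598 nm).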
Hits are given with their value; . = inactive; ? = inconclusive; / = no result shown; [ ] = dose if it differs, or a comment. The call rests on the fitted dose curve; in most records, active means well fitted curve in the direction sought with a large enough effect; inconclusive means small, poorly fitted or top-dose-only effect, or another doubt; inactive means no such curve, though single readings can be large; an effect the other way counts as inactive or inconclusive.

SMILES	POLB inh	Pol iota inh	Pol kappa inh	POLH inh	L3MBTL1 block	WRN inhibitor
COc1ccc2c(=O)cc(-c3cccnc3)oc2c1OC	?	.	.	.	/	.
CC1(C#CC[N+]2(C)CCCCC2)CCC2C(O1)c1ccccc1OC2(C)C (stereo not drawn)	.	40µM	.	.	/	.
CCN1/C(=C/C=C/C=C/c2sc3ccccc3[n+]2CC)Sc2ccccc21	16µM	18µM	32µM	/	?	/
Cc1ccccc1OCC(=O)OCc1cc(=O)n2nc(-c3cccs3)sc2n1	?	?	.	.	/	/
O=C(COc1ccc(F)cc1Br)Nc1ccccc1N1CCOCC1	/	.	.	.	.	.
Cc1ccc(CNC(=O)COC(=O)c2ccc(S(=O)(=O)N3CCOCC3)cc2)cc1	/	.	.	.	.	.
CN(C)S(=O)(=O)c1cccc(NC(=O)COC(=O)c2ccc(Br)o2)c1	.	.	.	.	.	.
O=C(O)c1ccccc1NCc1cccnc1	/	.	.	.	/	.
CC(/C=N/n1c(-c2ccc(C)cc2)n[nH]c1=S)=C\c1ccco1	.	.	.	?	.	?
COc1cccc(CNC(=O)c2ccc3c(c2)nc2n3CCC(C)C2)c1 (stereo not drawn)	.	.	.	.	/	/
Cc1[nH]c2c(C)cccc2c1CC(=O)O	.	.	.	.	/	.
Cc1ccc(S(=O)(=O)CCC(=O)Nc2sccc2C(N)=O)cc1	/	?	?	28.2µM	?	.
CCCCn1c2ccccc2c2nnc(SCC(=O)Nc3ccc(NC(C)=O)cc3)nc21	14µM	.	.	.	/	/
c1ccc(CSc2nc3ccccc3[nH]2)cc1	.	.	.	.	/	.
COc1ccc(C(=O)COC(=O)c2cc([N+](=O)[O-])ccc2N2CCOCC2)c(OC)c1	/	79µM	.	?	?	.[11.6 µM]
CCCN1Cc2cccc(C(=O)NCCc3cccc(C)c3)c2C1=O	.	?	.	.	/	.
Cc1noc(C)c1COc1ccc(C(=O)NNC(=O)c2ccccc2F)cc1	/	.	.	.	.	.
O=C(NCc1cccs1)C1C(=O)Nc2ccccc2C(=O)N1C1CCCC1 (stereo not drawn)	/	/	/	/	/	.
Cc1cccc(/C=N/n2c(-c3cc(-c4ccccc4)n[nH]3)n[nH]c2=S)c1	56.2µM	.	.	.	.	.
N#CCC(=O)Nc1ccc(C(=O)OCC(=O)NC(=O)Nc2ccc3c(c2)OCCO3)cc1	/	?	.	45µM	.	?
O=C(O)CCc1ccc(-c2ccc(F)cc2)n1Cc1ccco1	.	.	.	.	.	.
O=C(N/N=C/C(Cl)=C/c1ccc([N+](=O)[O-])cc1)C(=O)Nc1ccc(C(=O)O)cc1	?	?	.	?	.	.[11.6 µM]
CN(C)S(=O)(=O)c1ccc(NC(=O)Cc2ccc(S(=O)(=O)N3CCOCC3)s2)cc1	?	?	?	56.2µM	?	.[11.6 µM]
Cc1ccc(Nc2nnc(SCC(=O)NCc3ccco3)s2)cc1	10µM	.	?	?	?	.
CCCCNC(=O)c1ccc2c(c1)NC(=O)C(CS(=O)(=O)Cc1cccc(C)c1)N2 (stereo not drawn)	28µM	.	.	?	/	/
SMILES	POLB inh	Pol iota inh	Pol kappa inh	POLH inh	L3MBTL1 block	WRN inhibitor
O=C(/C=C/c1ccco1)NC(=S)Nc1cc(-c2nc3ccccc3s2)ccc1Cl	.	?	.	22µM	?	?
CNc1ccccc1C(C)(C)c1cc(-c2cccc([N+](=O)[O-])c2)no1	.	.	.	.	?	.
Cc1ccc2c(C(=O)CCl)c(C)[nH]c2c1	.	10µM	.	?	/	.
COCCCN=C(c1ccco1)n1c(=S)nc(-c2ccco2)n(CCCOC)c1=S	35µM	20µM	?	.	?	.
CC(C(=O)NC1C(=O)N2C(C(=O)O)=C(CSc3nnnn3C)CSC12)n1cc(Cl)cn1 (stereo not drawn)	?	?	.	35.5µM	/	.
NNc1ccccc1C(F)(F)F	20µM	.	.	.	?	?
O=c1[nH]c2cc3c(cc2cc1CN(Cc1cccs1)Cc1nnnn1Cc1ccco1)OCCO3	31.6µM	?	25.1µM	17.8µM	?	?
CCN(CC)CCNC(=O)c1ccc2c(=O)n3nc(Nc4ccccc4OC)sc3nc2c1	.	.	.	?	/	/
COc1ccc(-c2nc3n(n2)C(=O)CC(c2ccco2)S3)cc1 (stereo not drawn)	22µM	?	?	?	?	.
CCCCN1C(=O)C(O)(c2c(C)[nH]c3ccccc23)c2cc(Br)ccc21 (stereo not drawn)	.	.	.	/	/	/
CCOc1ccc(-n2c(C)cc(/C=C3/C(=N)N4C(=NC3=O)SN=C4S(C)(=O)=O)c2C)cc1	?	.	.	40µM	/	.
C[C@H]1CC2[C@@H]3CCC4=CC(=O)C=C[C@]4(C)[C@@]3(Cl)[C@@H](O)C[C@]2(C)[C@@]1(O)C(=O)CO (stereo partly drawn)	.	.	/	.	/	/
Cc1ccc(OCC(=O)NNC(=O)c2cc3ccccc3o2)cc1C	28µM	?	?	?	.	.
O=C(Nc1nccs1)NC1CCCCC1	.	.	.	.	.	.
Cc1ccc(CN2C(=O)CCC2(C)c2nnnn2Cc2ccccc2)cc1 (stereo not drawn)	/	/	/	/	/	.
